# HCV inhibitor = qHTS Assay for Inhibitors of Hepatitis C Virus (HCV) | Huh7.5.1 HCVcc-Cre infection, luciferase reporter, 44 h | Potency, µM (series often up to 41.8 µM), inactives show at the highest dose activity change, negative = inhibition, actives largely listed as inhibitors | hit rate 3.4% among 340,000 | AID 651820, 2012; active = well fitted inhibition curve with a large enough effect; inconclusive = small, poorly fitted or top-dose-only effect, or another doubt; inactive = no such curve, though single readings can be large or run the other way; note: potency is the fitted concentration of half-maximal effect
#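 Reporter virus HCVcc-Cre (~0.5 moi) infects cells exposed to compound; seeding density 1,000 cells/well with 4 h settling beforehand. Luminescence, 15 sec read, taken 44 h post-infection following a 15 min RT substrate incubation.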
# HCMV inh = qHTS Assay for inhibitors of the human cytomegalovirus (HCMV). hit rate 4.5% among 410,000. AID 1259415, 2018. activity change, negative = inhibition, % at 57.5 µM. HFF cells, HCMV-luciferase reporter, 72 h; active compounds read low; in the data active = activity change below about -60%; inconclusive = no clear call, values can overlap the other calls; inactive = above about -39%
#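 Steps: HFFs plated, 16 h 37C; compounds added; HCMV-luciferase added to MOI 1 PFU/cell; 72 h 37C; OneGlo reagent, 5 min room temperature; luminescence read, normalized to controls.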
# Vaccinia mCherry = qHTS for Stage-Specific Inhibitors of Vaccinia Orthopoxvirus: mCherry Reporter Primary qHTS | Vaccinia virus mCherry reporter infection, fluorescence | Potency, µM (titrated, usually from 36.5 µM), for the others: at the top dose activity change, negative = inhibition, most hits filed as inhibitors | hit rate 0.63% among 310,000 | AID 720579, 2013; calls by dose curve; tested in A549 cells; note: potency is the fitted concentration of half-maximal effect; nearly all actives have a fitted effect of over 35% in size
# FMDV inh = High Throughput Screening for Foot and Mouth Disease Virus Antivirals | Potency, µM (top dose mostly 57.9 µM), without a hit: at the highest dose activity change, negative = inhibition, most hits filed as inhibitors | FMDV antiviral cell-based qHTS | AID 1159524, 2015 | hit rate 1.2% among 410,000; calls by dose curve; tested in HEK293T cells; note: read-out not given here; potency is the fitted concentration of half-maximal effect; nearly all actives have a fitted effect of over 45% in size
# VACV Venus inh = qHTS for Stage-Specific Inhibitors of Vaccinia Orthopoxvirus: Venus Reporter Primary qHTS; Potency, µM (titrated, usually from 36.5 µM), without a hit: at the top dose activity change, negative = inhibition, hits mostly inhibitors; AID 720580, 2013; hit rate 0.46% among 330,000; Vaccinia virus Venus reporter expression, fluorescence; calls by dose curve; tested in A549 cells; note: potency is the fitted concentration of half-maximal effect; nearly all actives have a fitted effect of over 30% in size
# * marks the source's active call; other numbers are inactive results; i = inactive; ? = inconclusive; . = no result shown; ! = not confirmed by another sample; [ ] = another dose, or the depositor's remark. A selection: hits, their analogues and other compounds. The true share with any hit is near 7.3%. % is set by controls: 0 for no effect and ±100 for the full control effect.
SMILES,HCV inhibitor,HCMV inh,Vaccinia mCherry,FMDV inh,VACV Venus inh
N#CCCn1c(=O)c(-c2ccc(F)cc2)nc2cnc(Oc3ccccc3)nc21,.,.,.,-2.8%,.
COCC1CCCN(C(=O)c2cc(COc3cccc4cccnc34)on2)C1 (stereo unspecified),?,17.6,-16.8%,-13.5%,-9.9%
COc1ccc(C2C=C(c3ccc(Br)cc3)Nc3nnnn32)c(OC)c1 (stereo unspecified),.,-72.1*,-2.6%,-5.5%,-18.4%
C[N+]1(CC(=O)c2c3ccccc3cc3ccccc23)CCOCC1,.,.,12.9%,.,-7.1%
Cc1ccc(NC(=S)N2CCCCCC2)c(C)c1,-9.9%,-9.5,?,30.9%,-5.8%
O=C1c2ccc([N+](=O)[O-])cc2NC(c2ccco2)N1/N=C/c1ccco1 (stereo unspecified),-17.7%,-11.3,-3.2%,-3.1%,19.6%
CN(C)CCCN1c2ccc3ccccc3c2Sc2cccc(Cl)c21,?,3.3,?,-17.9%,?
Cc1ccc(CNC(=O)C2CCN(S(=O)(=O)c3cc(-c4noc(C)n4)ccc3C)CC2)cc1,.,-20.2,?,-18.6%,-18.0%
O=S(=O)(c1ccccc1F)N1CCC(Oc2ccc(-n3cnnn3)cc2)CC1,2.5%,-61.7*,-23.2%,-6.3%,?
COc1cc(NC(=S)NCCC(c2ccccc2)c2ccccc2)cc(OC)c1,22.4µM*,?,-14.4%,-4.7%,51.6%
O=C(NCc1cccnc1)C1CCN(C(=O)c2ccc(Cl)cc2Cl)CC1,5.3%,6.2,-18.8%,-20.1%,-7.1%
CCc1ccc2c(c1)CCCN2C(=O)c1ccccc1C(=O)O,10µM*,-24.6,.,-1.8%,.
CC(C)(C)c1ccc(C(=O)N2CCN(C(=O)C3CCCCC3)CC2)cc1,-5.5%,-76.7*,?,?,-23.5%
Cc1ccc(NC(=O)Cn2nnc(-c3nc(-c4ccc(Cl)cc4)no3)c2N)cc1C,.,2.1,-5.7%,-4.1%,-6.3%
CCN(Cc1ccccc1)c1ccc(/C=N/N=C(N)N)cc1,?,-61.9*,?,?,11.2µM*
CC(=O)NC(C)c1cc(Cl)c2cccnc2c1O (stereo unspecified),.,-95.9*,.,-18.9%,.
CCOc1ccc(C(=O)Nc2cc(-c3ccccc3)no2)cc1,.,61.2,-5.4%,3.2%,-12.1%
COc1ccc(CCNC(=O)c2ccc([N+](=O)[O-])cc2Cl)cc1OC,-23.2%,-17.6,-10.0%,-19.7%,-11.7%
NNC(=O)CCN(Cc1ccco1)S(=O)(=O)c1ccc(Cl)cc1,-26.7%,-66.6*,.,-14.7%,.
COc1ccc(OC)c(C2=NS(=O)(=O)N(C)C(C(=O)Nc3ccc(F)cc3F)=C2)c1,14.1µM*,-33.4,?,?,?
Cc1cc(C)c2oc(C(=O)Nc3ccc(S(=O)(=O)Nc4nccs4)cc3)cc(=O)c2c1,-5.0%,-37.4,.,10.3%,.
CCCc1cc(-c2[nH]ncc2-c2ccc3c(c2)OCCCO3)c(O)cc1O,11.2µM*,39.2,.,14.1µM*,.
COc1ccc(C)cc1Nc1cc(C)nc(C)n1,.,4.7,-14.1%,-19.7%,-4.1%
COC(=O)c1ccccc1NC(=O)Cn1cc(S(=O)(=O)Cc2ccccc2F)c2ccccc21,.,0.0,-12.0%,-4.6%,-8.1%
COc1cccc(COC(=O)c2nn(-c3ccccc3)nc2N)c1,16.8%,-25.0,-1.9%,25.1µM*!,-19.2%
SMILES,HCV inhibitor,HCMV inh,Vaccinia mCherry,FMDV inh,VACV Venus inh
CCN(CC)S(=O)(=O)c1ccc(N/N=C/c2ccc(O)cc2O)nc1,?,-101.0*,3.98µM*,-29.2%,?
Cc1cn2c(=O)cc(COc3cccc(NC(=O)c4ccccc4C)c3)nc2s1,.,-68.7*,-10.5%,-13.5%,-4.1%
Cc1cc(NC(=O)COC(=O)c2ccccc2OCCOc2ccccc2)ccc1Br,.,.,i,.,-9.0%
Cc1ccc(-c2cc(C(=O)N/N=C/c3c(C)nn(-c4ccccc4)c3C)n[nH]2)s1,8.91µM*,-91.9*,.,?,.
CCCn1c(CC)nc([N+](=O)[O-])c1S(=O)(=O)c1ccccc1,12.6µM*,33.3,.,12.6µM*,.
CCN(CC)CCCNC(=O)c1cc2c(-c3ccc(Cl)cc3)nn(C)c2s1,11.2µM*,.,-14.1%,-6.5%,?
CCCC1=Nc2cc(C(=O)N3CCN(c4ccccn4)CC3)ccc2Sc2ccc(C)cc21,11.2µM*,-37.6,-5.9%,-29.7%,-13.5%
Cc1ccc(C)c(N2CCN(C(=O)CCc3c(C)nn(-c4ccc(N5CCCC5)nn4)c3C)CC2)c1,.,-62.6*,-25.8%,?,-22.7%
Cc1ccc2oc(-c3ccc(Cl)c(NC(=O)c4cc5ccccc5o4)c3)nc2c1,.,70.2,-4.1%,54.2%,2.7%
C[C@H](NC(=O)c1nc[nH]c1C(=O)NCCCCCNC(=O)OC(C)(C)C)c1ccccc1,?,-36.1,?,39.8µM*,?
CN1Cc2c(N3CCOCC3)nc(SCc3ccccc3)c(C#N)c2CC1(C)C,10µM*,-21.3,.,-10.9%,.
Cc1cccc(-c2nc3c4ccccc4nc(NCc4ccc(Cl)cc4)n3n2)c1,.,-4.0,-13.4%,18.7%,-18.9%
COc1ccc(N(CC(=O)NCCc2ccccc2)S(=O)(=O)c2ccc(OC)c(OC)c2)cc1,.,-3.9,-3.4%,-6.4%,0.8%
CSc1ccc(/C=N/NC(=O)CNc2cccc3ccccc23)cc1,1.9%,2.2,-15.5%,-5.0%,-14.1%
O=C(O)c1ccc(Nc2nc3ccc(Cl)cc3[nH]2)cc1,2.82µM*,7.7,i,-14.0%,-1.3%

# Source: PubChem (National Center for Advancing Translational Sciences (NCATS))
